Assay results taken from PubChem BioAssay (NCATS).
Records with an inconclusive call do not appear. Activity calls are given as the source filed them. Unless noted, calls follow the shape of the dose curve; as a rule, active = well fitted curve in the direction sought with a large enough effect; inconclusive = small, poorly fitted or top-dose-only effect, or another doubt; inactive = no such curve, though single readings can be large; an effect the other way counts as inactive or inconclusive.

Legend:
[1] = target: D(1A) dopamine receptor (Homo sapiens) (UniProt P21728); assay: HTS Assay for Allosteric Agonists of the Human D1 Dopamine Receptor: Primary Screen for Agonists (AID 488981); also: 0% is about no effect
Outline: (§1)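 Tetracycline-induced HEK293 T-REx cells force-coupled to calcium signalling were incubated overnight at 30 C and dye-loaded at room temperature. Calcium flux over 180 s after compound addition flagged agonists; a further 180 s read after EC20 dopamine flagged potentiators.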

[2] = target: D(1A) dopamine receptor (Homo sapiens) (UniProt P21728); assay: HTS Assay for Allosteric Agonists of the Human D1 Dopamine Receptor: Primary Screen for Potentiators (AID 488982); also: 0% is about no effect
Outline: as §1

[3] = target: D(1A) dopamine receptor (Homo sapiens) (UniProt P21728); assay: HTS Assay for Allosteric Agonists of the Human D1 Dopamine Receptor: Primary Screen for Antagonists (AID 488983);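 also: calcium flux response to an EC80 dopamine challenge measured with no-wash dye; % is scaled to controls: 0 for no effect and ±100 for the full control effect; nearly all actives have a fitted effect of over 65% in size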
Outline: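 Calcium-flux read-out in inducible HEK293 T-REx cells expressing D1, dye-loaded 30–90 min at room temperature. Kinetic reads: 180 s after compound (agonist phase), then 180 s after an EC80 dopamine challenge.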

[4] = Validation screen for small molecules that induce genotoxicity in human embryonic kidney (HEK293T) cells expressing luciferase-tagged ELG1 (AID 493106); also: 0% is about no effect
Outline: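 ELG1-luciferase reporter readout (ONE-Glo, 30 min, room temperature) after 16 hr compound treatment at 37 °C of HEK293T cells at 2,000 per well. Rising luminescence flags genotoxic stress.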

[5] = target: Thyrotropin-releasing hormone receptor (Homo sapiens) (UniProt P34981); assay: qHTS for Small Molecule Agonists and Allosteric Enhancers of Human TRH Receptor: Validation Screen for Agonists (AID 493127;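 active = calcium activation more than 3 SD above the typical response in the agonist read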;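 also: intracellular calcium rise by fluo-8 fluorescence before TRH EC20 addition; 0% is about no effect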); settings: TRH receptor agonist cell assay; at 2 µM; active compounds read high
Outline: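 Compound-evoked intracellular calcium release in fluo-8-loaded TRHR cells, read kinetically on FDSS (Ex 480/Em 530, 1 s/cycle) after 23 nL pintool transfer. Agonist phase preceded 10 nM TRH EC20 addition.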

[6] = target: ATPase family AAA domain-containing protein 5 (Homo sapiens) (UniProt Q96QE3); assay: Validation screen for small molecules that inhibit ELG1-dependent DNA repair in human embryonic kidney (HEK293T) cells expressing luciferase-tagged ELG1 (AID 493107);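 also: series mostly up to about 46 µM; % is scaled to controls: 0 for no effect and ±100 for the full control effect; inhibitors lower the ELG1-luciferase luminescence signal; nearly all actives have a fitted effect of over 70% in size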
Outline: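 Luciferase read-out, ONE-Glo, 30 min at room temperature, follows 16 h co-exposure at 37 C of compound and the DNA-damaging agent 5-fluorouridine. Cells: HEK293T with ELG1-luciferase fusion, 2,000 per well, DMSO as vehicle.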

Sequence of Thyrotropin-releasing hormone receptor (Homo sapiens) (P34981 whole entry, looked up): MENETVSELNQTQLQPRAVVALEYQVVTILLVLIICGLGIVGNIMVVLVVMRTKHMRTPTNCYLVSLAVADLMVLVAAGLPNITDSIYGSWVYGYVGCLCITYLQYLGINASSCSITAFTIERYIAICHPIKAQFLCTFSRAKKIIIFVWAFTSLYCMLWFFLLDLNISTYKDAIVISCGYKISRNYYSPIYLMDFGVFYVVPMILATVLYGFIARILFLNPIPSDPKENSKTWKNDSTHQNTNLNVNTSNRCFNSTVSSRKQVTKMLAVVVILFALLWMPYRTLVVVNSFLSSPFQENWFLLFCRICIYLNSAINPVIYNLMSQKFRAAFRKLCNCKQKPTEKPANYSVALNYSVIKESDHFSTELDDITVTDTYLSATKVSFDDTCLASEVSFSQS
Sequence of D(1A) dopamine receptor (Homo sapiens) (P21728 whole entry, looked up): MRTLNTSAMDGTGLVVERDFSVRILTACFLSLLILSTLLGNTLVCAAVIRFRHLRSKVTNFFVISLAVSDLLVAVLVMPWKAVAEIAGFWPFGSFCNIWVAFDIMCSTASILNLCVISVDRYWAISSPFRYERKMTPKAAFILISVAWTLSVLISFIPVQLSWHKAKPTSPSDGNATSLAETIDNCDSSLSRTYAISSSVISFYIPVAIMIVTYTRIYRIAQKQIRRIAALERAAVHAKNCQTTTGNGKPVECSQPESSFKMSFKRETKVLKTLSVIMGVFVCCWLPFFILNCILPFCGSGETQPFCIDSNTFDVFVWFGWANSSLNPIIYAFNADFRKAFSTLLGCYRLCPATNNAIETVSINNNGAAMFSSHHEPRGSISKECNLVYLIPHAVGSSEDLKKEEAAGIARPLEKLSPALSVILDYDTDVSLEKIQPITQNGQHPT
Sequence of ATPase family AAA domain-containing protein 5 (Homo sapiens) (Q96QE3 whole entry, looked up, the tested form may be a part): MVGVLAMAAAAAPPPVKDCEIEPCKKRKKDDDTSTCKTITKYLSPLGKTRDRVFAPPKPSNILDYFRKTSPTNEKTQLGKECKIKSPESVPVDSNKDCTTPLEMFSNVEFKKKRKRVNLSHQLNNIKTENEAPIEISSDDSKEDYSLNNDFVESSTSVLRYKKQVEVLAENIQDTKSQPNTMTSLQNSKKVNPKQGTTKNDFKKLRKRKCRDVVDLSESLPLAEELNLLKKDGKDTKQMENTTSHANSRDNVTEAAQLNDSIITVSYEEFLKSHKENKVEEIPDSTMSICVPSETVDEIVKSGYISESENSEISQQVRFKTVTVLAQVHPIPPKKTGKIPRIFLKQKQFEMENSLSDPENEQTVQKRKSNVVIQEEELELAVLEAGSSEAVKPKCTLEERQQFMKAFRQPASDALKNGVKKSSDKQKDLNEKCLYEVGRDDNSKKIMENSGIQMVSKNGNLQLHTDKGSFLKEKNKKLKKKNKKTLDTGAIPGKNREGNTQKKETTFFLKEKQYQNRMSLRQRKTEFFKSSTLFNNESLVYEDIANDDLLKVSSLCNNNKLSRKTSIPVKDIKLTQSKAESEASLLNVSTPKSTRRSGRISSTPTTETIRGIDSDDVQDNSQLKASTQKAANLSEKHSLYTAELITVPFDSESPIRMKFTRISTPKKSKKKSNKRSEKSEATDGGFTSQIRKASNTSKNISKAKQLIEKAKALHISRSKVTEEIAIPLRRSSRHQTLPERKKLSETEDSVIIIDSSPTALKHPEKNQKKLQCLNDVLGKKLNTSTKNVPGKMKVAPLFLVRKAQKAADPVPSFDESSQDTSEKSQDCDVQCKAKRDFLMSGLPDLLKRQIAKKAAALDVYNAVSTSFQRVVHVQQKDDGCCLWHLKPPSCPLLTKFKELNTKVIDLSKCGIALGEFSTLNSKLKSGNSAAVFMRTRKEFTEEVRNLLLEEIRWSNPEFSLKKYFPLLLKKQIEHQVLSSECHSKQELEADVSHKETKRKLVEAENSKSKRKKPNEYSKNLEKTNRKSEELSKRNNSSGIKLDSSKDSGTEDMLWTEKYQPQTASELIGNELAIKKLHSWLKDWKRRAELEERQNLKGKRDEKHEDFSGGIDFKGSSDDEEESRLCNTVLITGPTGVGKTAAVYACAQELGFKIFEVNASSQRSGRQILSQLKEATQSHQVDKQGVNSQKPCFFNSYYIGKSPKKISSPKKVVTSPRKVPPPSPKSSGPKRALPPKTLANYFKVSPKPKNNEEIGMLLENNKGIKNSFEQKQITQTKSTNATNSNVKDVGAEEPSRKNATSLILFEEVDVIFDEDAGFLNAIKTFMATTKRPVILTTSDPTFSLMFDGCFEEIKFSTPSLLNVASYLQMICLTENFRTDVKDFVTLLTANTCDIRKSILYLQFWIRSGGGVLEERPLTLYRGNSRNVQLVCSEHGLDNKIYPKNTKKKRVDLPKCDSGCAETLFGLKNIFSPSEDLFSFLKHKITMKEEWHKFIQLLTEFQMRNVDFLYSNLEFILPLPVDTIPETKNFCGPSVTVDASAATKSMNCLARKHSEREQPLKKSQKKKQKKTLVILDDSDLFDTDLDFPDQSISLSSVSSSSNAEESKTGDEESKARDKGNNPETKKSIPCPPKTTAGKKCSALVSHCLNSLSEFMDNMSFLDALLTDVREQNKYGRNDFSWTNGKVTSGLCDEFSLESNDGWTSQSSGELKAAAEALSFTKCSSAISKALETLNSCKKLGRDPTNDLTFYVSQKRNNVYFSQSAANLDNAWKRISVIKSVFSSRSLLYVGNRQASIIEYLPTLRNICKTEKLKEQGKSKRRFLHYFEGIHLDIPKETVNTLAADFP

OC[C@H]1O[C@@H](n2cnc3cncnc32)[C@H](O)[C@@H]1O
inactive: Potency [1] | Potency [2] | Potency [3] | Potency [4] | activation [5] 1.44%

Nc1ncnc2c1nc(Sc1ccc(Cl)cc1)n2[C@H]1OC2COP(=O)(O)O[C@@H]2C1O (stereo not given in full)
inactive: Potency [1] | Potency [2] | Potency [3] | Potency [6]

CNCCc1cnc(CCC(c2ccccc2)c2ccccc2)[nH]1
inactive: Potency [2] | Potency [3] | Potency [4] | Potency [6]

CC(C)[C@@H]1CC[C@@H](C)C[C@@H]1P(=O)(c1ccccc1)c1ccccc1
inactive: Potency [1] | Potency [2] | Potency [3] | Potency [4] | Potency [6]

C=C1C[C@@]23CC[C@H]4[C@@](C)(CCC[C@@]4(C)C(=O)OC4OC(CO)C(O)C(O)C4O)[C@@H]2CC[C@]1(OC1OC(CO)C(O)C(O)C1OC1OC(CO)C(O)C(O)C1O)C3 (stereo not given in full)
inactive: Potency [1] | Potency [2] | Potency [3] | Potency [4] | Potency [6]

CC1=C(/C=C/C(C)=C/C=C/C(C)=C\C(=O)O)C(C)(C)CCC1
inactive: Potency [1] | Potency [2] | Potency [3] | Potency [4] | activation [5] 0.75%

Oc1ccc(/C=C/c2ccc(/C=C/c3ccc(O)cc3)c(Br)c2)cc1
inactive: Potency [1] | Potency [2] | Potency [3] | Potency [4] | Potency [6]

C=C1C[C@@]23CC[C@H]4[C@@](C)(CCC[C@@]4(C)C(=O)O)[C@@H]2CC[C@]1(O)C3
inactive: Potency [2] | Potency [3] | Potency [4] | Potency [6]

CN(CC[C@@H](Oc1ccc(C(F)(F)F)cc1)c1ccccc1)CC(=O)O
inactive: Potency [1] | Potency [2] | Potency [3] | Potency [4] | Potency [6]

CC(N)(Cc1ccc(O)cc1)C(=O)O (stereo not given)
inactive: Potency [1] | Potency [2] | Potency [3] | Potency [4] | Potency [6]

Nc1ccc(N2C(=O)c3ccccc3C2=O)c(Cl)c1
inactive: Potency [1] | Potency [2] | Potency [3] | Potency [4] | Potency [6] | activation [5] -4.94%

Cc1nc(N=Nc2ccc(C(=O)O)cc2)c(COP(=O)(O)O)c(C=O)c1O
inactive: Potency [1] | Potency [2] | Potency [3] | Potency [4] | Potency [6] | activation [5] 0.125%

CCCCCCC(=O)OC1CC(C)(C)NC(C)(C)C1
inactive: Potency [2] | Potency [3] | Potency [4]

O=C(O)C1=CCNCC1
inactive: Potency [1] | Potency [3] | Potency [4] | activation [5] 1.25%

NC[C@@H]1O[C@H](c2ccccc2)Cc2c1ccc(O)c2O
inactive: Potency [1] | Potency [2] | Potency [4] | Potency [6]

Nc1ncnc2c1nc(Br)n2C1OC2COP(=O)(O)O[C@@H]2C1O (stereo not given in full)
inactive: Potency [1] | Potency [2] | Potency [3] | Potency [4] | Potency [6]
